Assay [1] is described as follows: Wnt pathway potentiators raising nuclear beta-catenin – imaging, WNT3A-conditioned medium, mouse C2C12, NPC library, primary screen (AID 1117326; in the data active means nuclear beta-catenin stimulation mostly above about 4.2%, no sharp cut-off; inactive means mostly below about 10%; further: reference of the scale not given here). To be noted: stronger effect = higher value.
Assay [2] in a line: stimulators of insulin release from INS-1E, primary screen, cell-based, 5 mM glucose, NPC library (AID 1117329;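 active means compound raises insulin release from rat beta cells at 5 mM glucose, no numeric limit stated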; further: reference of the scale not given here). To be noted: rat INS-1E insulin secretion, at 10 µM, stronger effect = higher value.
A short description of assay [3]: growth inhibition of GSK3B-pretreated HCT116 cells – cell-based, CellTiter-Glo, 0.2 to 20 µM (AID 1117336;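 active means compounds lowering colon cancer cell viability after pretreatment blocking the GSK3B kinase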). To be noted: HCT116 viability after GSK3B inhibitor, at 20 µM, stronger effect = higher value. A general note: In ATP-based viability assays light output follows the ATP content of the culture.
Assay [4] in a line: inhibition of endothelial tube formation, primary screen, imaging, VEGF stimulated, CD31 staining, tube area, NPC library (AID 1117340). To be noted: VEGF-stimulated ADSC/ECFC co-culture, at 10 µM, stronger effect = higher value.
Assay [5] can be described thus: GLP1 release stimulators, primary, NCI-H716, NPC library (AID 1117341;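 active means compound raises GLP1 secretion from the human gut endocrine cells, with no numeric limit stated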; further: reference of the scale not given here). To be noted: NCI-H716 cells, at 10 µM, stronger effect = higher value.
Assay [6] in a line: HCT116 colon cancer cell growth inhibition, primary screen, CellTiter-Glo luminescence, NPC library (AID 1117342;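 active means compounds that lower survival of HCT116 colon cancer cells in the luminescence readout, no numeric limit stated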). To be noted: at 20 µM (top of the series).
Assay [7] is described as follows: reduced SW480 viability measured with CellTiter-Glo, NPC library, primary (AID 1117343;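 active means compounds that lower viability of the colon cancer cells in the luminescence readout, with no numeric limit stated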). To be noted: CellTiter-Glo luminescence; at 20 µM (top of the series) unless noted.
Assay [8] can be described thus: NPC library primary testing for decreased DLD-1 cell viability via CellTiter-Glo (AID 1117346;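 active means compounds that lower survival of DLD-1 colon cancer cells in the luminescence readout, no cutoff given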). To be noted: DLD-1 viability, CellTiter-Glo luminescence; at 20 µM (top of the series).
Assay [9] is described as follows: viability loss with induced miR-34 in A549 – imaging, A549 dox-inducible miR-34, nuclei and caspase counts, primary screen (AID 1347080;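 active means compounds whose cell count with miR-34 switched on is under 0.7 times the count with it off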). To be noted: A549 miR-34 inducible, Hoechst nuclei count, 48 h.
Assay [10] is described as follows: blockers of cellular phospholipid synthesis – cell-based, LOPAC library, screen 4, primary screen (AID 1347384; call rule not given here). To be noted: animal cells, phospholipid biosynthesis inhibition screen; at 10 µM.
Assay [11] can be described thus: galactose survival enhancers in mitochondrial complex I cybrids – cell-based, galactose medium, ATP luminescence, primary screen (AID 1645843;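 active means z-score of at least 1.8 in each of two replicates, scored against plate mean and spread of sample wells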;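 further: positive z means more ATP and so rescue of galactose-driven cybrid death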). To be noted: complex I mutant cybrid cells, 72 h, stronger effect = higher value.
[12] abbreviates: stronger effect = lower value, cell number ratio, induced over uninduced.
Where [13] appears, read: measured here: relative caspase fold change +Dox/-Dox.
Setting [14] is: measured here: total cells with miR-34 induction, stronger effect = lower value.
Where [15] appears, read: measured here: total cells without miR-34 induction.

Calls of active or inactive are those of the source.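 How the source made its calls, unless noted: active means compound that reduces growth-factor-driven endothelial tube area in a mixed cell culture, no cutoff stated; inactive means the rest.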

`C[C@]12CCC(=O)C=C1CC[C@@H]1[C@@H]2CC[C@@]2(C)[C@H]1CC[C@]2(O)C(=O)CO`: the nuclear beta-catenin stimulation is 0.3% (inactive) in assay [1] (at 10 µM) and -0.1% in assay [1] (stimulation, at 2 µM). Also, the insulin secretion stimulation in assay [2] was -1.7% (inactive). In [3], the viability decrease was -3.9% (inactive). The tube area decrease in [4] was 5.4% (inactive). The GLP1 secretion stimulation in assay [5] is 1.1% (inactive). Further, the inhibition of viability in [6] was 25.1% (inactive). The viability decrease (inhibition) in assay [7] is 12.3% (inactive); in assay [8], -6.8% (inactive). Moreover, the fold change in [9] (setting [12]) was 1 (inactive); in assay [9] (setting [13]) it was 0.913. Further, the figures for the cell count in assay [9] (setting [14]) and in assay [9] (setting [15]) were 8610 and 8590, respectively. Also, in assay [10], the call was inactive. In assay [11], the z-score is 0.435 (inactive).
Consider `N[C@@H](CC(=O)O)C(=O)O`, for which the nuclear beta-catenin stimulation is 0% (inactive) in assay [1] (at 10 µM) and -0.6% in [1] (stimulation, at 2 µM). Also, in assay [2], the insulin secretion stimulation was 1.3% (inactive). In addition, in assay [3], the viability decrease is 7.1% (inactive). The tube area decrease in assay [4] is -11.9% (inactive). For the same compound, the GLP1 secretion stimulation in [5] is -0.5% (inactive). In [6], the inhibition of viability was 1.9% (inactive). Besides, the viability decrease (inhibition) in assay [7] is -18.5% (inactive); in [8], 1.6% (inactive). Moreover, the fold change in assay [9] (setting [12]) is 1 (inactive); in [9] (setting [13]), 1.56. Besides, the cell count in assay [9] (setting [14]) turned out to be 10800; in assay [9] (setting [15]), 10700. In assay [10], the compound was called inactive. In addition, the z-score in assay [11] is 0.255 (inactive).
With `O=c1[nH]c(=O)n([C@H]2C[C@H](O)[C@@H](CO)O2)cc1Br`, the nuclear beta-catenin stimulation is 0.6% (inactive) in [1] (at 10 µM) and -1.1% in assay [1] (stimulation, at 2 µM). Moreover, the insulin secretion stimulation in assay [2] is 0.6% (inactive). In assay [3], the viability decrease was 17.6% (inactive). Moreover, in assay [4], the tube area decrease was 54.6% (active). Moreover, the GLP1 secretion stimulation in assay [5] was 0.6% (inactive). For the same compound, the inhibition of viability in assay [6] was 14.8% (inactive). The viability decrease (inhibition) in [7] was 18.4% (inactive); in assay [8], 34.2% (inactive). Further, the fold change in assay [9] (setting [12]) is 0.769 (inactive); in assay [9] (setting [13]), 2.25. Also, the cell count in assay [9] (setting [14]) came out at 7520; in assay [9] (setting [15]) it was 9790. In addition, the result in assay [10] was inactive. For the same compound, in [11], the z-score was 5.63 (active).
As to `O=C1NC(=O)[C@@]2(CCOc3ccc(F)cc32)N1`, the nuclear beta-catenin stimulation in assay [1] (at 10 µM) is -1.1% (inactive); in assay [1] (stimulation, at 2 µM), 0.6%. Moreover, the insulin secretion stimulation in assay [2] is 1.1% (inactive). The viability decrease in assay [3] was -5.9% (inactive). Further, the tube area decrease in assay [4] is -2.4% (inactive). The GLP1 secretion stimulation in [5] was 0% (inactive). In [6], the inhibition of viability was 4.6% (inactive). Further, the viability decrease (inhibition) in assay [7] was -5.9% (inactive); in assay [8] it was -7.9% (inactive). For the same compound, the fold change in assay [9] (setting [12]) is 0.973 (inactive); in assay [9] (setting [13]) it was 1.69. Also, the cell count came to 9980 in assay [9] (setting [14]) and 10300 in [9] (setting [15]). In assay [10], the compound was called inactive. Further, in [11], the z-score was 0.695 (inactive).
As for `NC(N)=NCCC[C@H](N)C(=O)O`, the nuclear beta-catenin stimulation in assay [1] (at 10 µM) is -0.2% (inactive); in [1] (stimulation, at 2 µM), 2.5%. Besides, in assay [2], the insulin secretion stimulation is 0.9% (active). Also, in assay [3], the viability decrease is 2.3% (inactive). In addition, the tube area decrease in assay [4] is -23.7% (inactive). Moreover, in [5], the GLP1 secretion stimulation was 2.9% (inactive). In addition, the inhibition of viability in assay [6] is -16.4% (inactive). Besides, the viability decrease (inhibition) in [7] is 8.2% (inactive); in [8] it was 0% (inactive). In addition, the fold change in [9] (setting [12]) was 0.976 (inactive); in [9] (setting [13]) it was 1.65. For the same compound, the cell count in assay [9] (setting [14]) is 10400; in assay [9] (setting [15]) it was 10700. Moreover, the result in [10] was inactive. For the same compound, the z-score in assay [11] is 0.285 (inactive).
Turning to `CC1=C(CC(=O)O)c2cc(F)ccc2/C1=C\c1ccc(S(C)(=O)=O)cc1`, the nuclear beta-catenin stimulation in assay [1] (at 10 µM) is 0.1% (inactive); in assay [1] (stimulation, at 2 µM) it was -0.8%. Also, in assay [2], the insulin secretion stimulation is -1.1% (inactive). The viability decrease in [3] was 39.5% (inactive). The tube area decrease in [4] is 7.6% (inactive). Besides, the GLP1 secretion stimulation in assay [5] was -0.4% (inactive). The inhibition of viability in assay [6] was 66.3% (active). For the same compound, the viability decrease (inhibition) in assay [7] is 88.7% (active); in assay [8], 90.1% (active). In addition, the fold change was 0.998 (inactive) in assay [9] (setting [12]) and 1.86 in assay [9] (setting [13]). Besides, the cell count in assay [9] (setting [14]) stood at 9240; in assay [9] (setting [15]), 9260. Moreover, the result in [10] was inactive. The z-score in [11] is 0.795 (inactive).

Values taken from PubChem BioAssay.
